Laboratory results published in PubChem BioAssay (NCI).
Compounds without any hit were thinned out: in the full panel of roughly 83,000, 20% have a hit.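 Values shown are percent growth following 48 h exposure of cells in 96-well plates to a single concentration of compound; below 10 was considered active.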 Calls of active or inactive are those of the source.

What was measured:
Experiment in all cases: NCI-60 one-dose screen, 48 h (100 = growth as untreated, 0 = no growth, -100 = all killed)
Conditions in all cases: 10 µM
[1] = tested on: SK-MEL-2 melanoma
[2] = tested on: EKVX NSCLC
[3] = tested on: SN12C renal
[4] = tested on: UO-31 renal
[5] = tested on: ACHN renal
[6] = tested on: CAKI-1 renal
[7] = tested on: A498 renal
[8] = tested on: CCRF-CEM leukemia
[9] = tested on: MOLT-4 leukemia
[10] = tested on: TK-10 renal

Measured: growth

Cc1cc(Cl)ccc1Nc1nc(C(F)(F)F)ccc1C(=O)N/N=C/c1c(Cl)cccc1Cl
active: [1] -17.4% | [2] 0.628% | [3] 6.51% | [4] 4.21% | [5] -8.52% | [6] -22.7% | [7] -60.8% | [8] -18% | [9] -16.8%

Cc1ccc(C2NC(=S)N3C(c4ccc(C)cc4)NC(=S)N23)cc1 (stereo not given)
active: [1] -32.9%
inactive: [2] 43.1% | [3] 52.5% | [4] 12.7% | [5] 63.4% | [7] 49.6% | [8] 12.3% | [9] 24.8%

Fc1ccc(C(c2ccc(F)cc2)C(Cl)Cl)cc1
inactive: [1] 97.1% | [2] 101% | [3] 108% | [10] 110% | [5] 102% | [6] 96.8% | [8] 93.7% | [9] 94.2%

CSc1nc2c(c(=O)n1C)CN(Cc1ccccc1)C(=O)CN2
inactive: [1] 86.3% | [2] 86% | [3] 97.7% | [4] 78.3% | [5] 96.4% | [6] 88.6% | [7] 92.4% | [8] 80.7% | [9] 92.5%

CS(=O)(=O)c1nccc(-c2c(-c3cccc(OCCN4CCOCC4)c3)nc3sccn23)n1
inactive: [1] 102% | [2] 101% | [3] 96.8% | [4] 68.5% | [5] 90.9% | [6] 85.3% | [7] 59.2% | [9] 93.9%

Clc1nc2ccc(Br)cc2cc1-c1nc2ccccc2[nH]1
active: [5] 2.34%
inactive: [1] 120% | [2] 50.3% | [3] 15.2% | [4] 79.7% | [6] 84.2% | [7] 39.9% | [8] 72.9% | [9] 47.2%

CC[N+](CC)=c1ccc2nc3c(cc(NCc4ccccc4)c4ccccc43)oc-2c1
inactive: [7] 44.8% | [8] 19%
active: [1] -80.1% | [2] -96.7% | [3] -85.9% | [10] -10.6% | [5] -77.9% | [6] -70.8% | [9] 2.86%

COc1cc(C2C(C#N)=C(N)Oc3cc(O)ccc32)cc(OC)c1OC (stereo not given)
active: [7] -5.59% | [8] 8.88% | [9] 6.05%
inactive: [1] 23.4% | [2] 55.3% | [3] 35.9% | [4] 43% | [5] 51.8%

NS(=O)(=O)c1ccc(N2N=C(c3ccccc3)CCC2=O)cc1
inactive: [1] 107% | [2] 130% | [3] 101% | [4] 104% | [5] 114% | [7] 83% | [8] 108%

COC1=CC(=O)OC(c2ccc(OC)cc2)C1 (stereo not given)
inactive: [1] 98.9% | [2] 96.1% | [3] 99.3% | [10] 104% | [5] 103% | [6] 85.8% | [7] 96.4% | [8] 107% | [9] 101%

CCCCC/C=C/C/C=C/CCCCCCCC1=NC(C)(C)CN1C(C)C
inactive: [1] 84.6% | [2] 51.9% | [3] 47.9% | [4] 26.2% | [5] 32.9% | [6] 26.9%
active: [8] 8.7% | [9] 1.44%

COc1cc2cc(Oc3ccc(NC(=O)Nc4ccc(Cl)c(Cl)c4)cc3)c(C)nc2cc1OC
active: [1] -7.82% | [4] 3.69%
inactive: [2] 21% | [3] 22.1% | [5] 16.4% | [7] 35.8% | [8] 13.3%

CC(C)N(CCOc1cccc(-c2nc3sccn3c2-c2ccnc(S(C)(=O)=O)n2)c1)C(C)C
inactive: [1] 109% | [2] 101% | [3] 83.9% | [4] 89.8% | [5] 93.7% | [6] 93.3% | [7] 53.2% | [8] 81% | [9] 84.3%

CN(C)CCOc1cccc(-c2nc3sccn3c2-c2ccnc(S(C)(=O)=O)n2)c1
inactive: [1] 117% | [2] 99.5% | [3] 90.5% | [4] 72.1% | [5] 92.2% | [6] 99.5% | [7] 59.6% | [9] 99.9%

Cc1c(C(N)=O)sc2c1c(=O)n(Cc1ccccc1)c1nnc(-c3ccc(Br)cc3)n21
active: [6] 1.27%
inactive: [1] 42.5% | [2] 36.7% | [3] 32.8% | [10] 47.4% | [5] 10.1% | [7] 56%

O=c1c(Br)ccc(Br)cc1Br
active: [1] -73.3% | [3] 4.44% | [10] -44.5% | [5] -79.1% | [6] -81.3% | [8] -41.4% | [9] -36.8%
inactive: [2] 99.1% | [7] 93%

c1ccc(/C(=N\Nc2ccc3ccccc3n2)c2ccccn2)cc1
inactive: [2] 15.1% | [3] 18.5% | [4] 13.7%
active: [1] -9.63% | [5] 0.2% | [7] -47.3% | [8] -39% | [9] -21.8%

Cc1cc(Br)nnc1Br
inactive: [1] 123% | [2] 114% | [3] 109% | [10] 124% | [5] 108% | [6] 101% | [8] 97.8% | [9] 93.4%

OCCn1cccn1
inactive: [1] 118% | [2] 105% | [3] 104% | [10] 107% | [5] 103% | [6] 86.4% | [7] 94.2% | [8] 99.7%

COc1cccc(C2C(C#N)=C(N)Oc3cc(N)ccc32)c1 (stereo not given)
active: [7] 1.48%
inactive: [1] 24.5% | [2] 55.7% | [3] 36.3% | [4] 49.7% | [5] 55.4% | [8] 11.4% | [9] 28.9%

COc1ccc2c(c1)C(CC(=O)NN)CCC2 (stereo not given)
inactive: [1] 108% | [2] 109% | [3] 104% | [10] 98.7% | [5] 99.6% | [6] 91.2% | [7] 93.2% | [8] 100% | [9] 86.8%

O=C(N/N=C/c1ccc(Cl)cc1)c1ccccc1Nc1cccc(C(F)(F)F)c1
active: [7] -13.2%
inactive: [1] 70.6% | [2] 66.6% | [3] 91.3% | [4] 40.8% | [5] 102% | [6] 86% | [8] 69.7% | [9] 74.2%

CN(C)c1nc(N)c2nccnc2n1
inactive: [1] 97.9% | [2] 98.3% | [3] 99.6% | [10] 104% | [5] 105% | [6] 84.7% | [7] 93% | [8] 114% | [9] 98.1%

CC(=O)OC1CC2C(C)(C)CCC[C@]2(C)C2=C1C(O)=C(C(C)C)C(=O)C2=O (stereo not given in full)
active: [1] -2.83% | [2] -15.7% | [3] 3.28% | [5] -95.3% | [6] -5.22%
inactive: [10] 22.5% | [8] 26.8% | [9] 17.4%

CCCCN1C(=O)CC(SC2CC(=O)N(CCCC)C2=O)C1=O (stereo not given)
inactive: [1] 99.7% | [2] 98.5% | [3] 102% | [10] 103% | [5] 99% | [6] 88.6% | [7] 99.6% | [8] 97.1% | [9] 103%

CC(=O)COc1ccc(Cl)cc1Cl
inactive: [1] 113% | [2] 93% | [3] 95.3% | [10] 105% | [5] 116% | [6] 107% | [7] 82.9%

O=C1CC(=O)N(C(=O)c2nn(-c3ccc(Cl)cc3)cc2O)N1
inactive: [1] 53% | [2] 29.6% | [3] 45.1% | [4] 25.6% | [5] 38.3% | [7] 113% | [9] 16.6%
active: [6] -7.19% | [8] 5.93%

Nc1nc(N)c(N)c(Nc2ccc(CCO)cc2)n1
inactive: [1] 118% | [2] 91.9% | [3] 100% | [10] 102% | [5] 106% | [6] 100% | [7] 92.8%

CS(=O)(=O)c1nccc(-c2c(-c3cccc(O)c3)nc3sccn23)n1
inactive: [1] 107% | [2] 88.7% | [3] 91% | [4] 66.5% | [5] 86.2% | [6] 95.5% | [7] 70.5% | [8] 90% | [9] 93%

O=C(c1ccccc1)N(C(=O)c1ccccc1)N1CCCC1
inactive: [1] 95.6% | [2] 103% | [3] 100% | [10] 101% | [5] 96.3% | [6] 91.1% | [7] 106% | [8] 94.8% | [9] 99.3%

O=C(N/N=C/c1c(Cl)cccc1Cl)c1ccccc1Nc1cccc(C(F)(F)F)c1
active: [7] -5.76%
inactive: [1] 71.4% | [2] 89.8% | [3] 92.6% | [4] 93.7% | [5] 102% | [8] 73.1% | [9] 77.9%

CCn1cc(C(=O)O)c(=O)c2cc(F)c(N3CCNCC3)cc21
inactive: [1] 113% | [2] 102% | [3] 106% | [10] 116% | [5] 95.5% | [6] 96.5% | [7] 117% | [8] 102% | [9] 93.5%

CS(=O)(=O)c1nccc(-c2c(-c3cccc(OCc4ccc(F)cc4)c3)nc3sccn23)n1
inactive: [1] 96% | [2] 97.2% | [3] 77.7% | [5] 94.9% | [6] 34.4% | [7] 77.3% | [8] 50% | [9] 24.2%
active: [4] -24.1%
